Reference: the supplement of paper PMC11001985
Unmarked numbers belong to inactive results.

The targets below were run with C#CCNC(=O)CCSSCCC(=O)NCCc1ccc(C=O)c(C=O)c1 (assay: lysine labeling ratio R10:1 (500 µM / 50 µM probe), SILAC-ABPP in living cells; higher = lower intrinsic lysine reactivity toward the probe, active = 2 or less). Details: HeLa; probe concentrations 500 vs 50 µM.
How it was run: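 In PBS at room temperature, living HeLa cells grown with SILAC light or heavy labels were treated with 50 µM or 500 µM of an alkyne-tagged, disulfide-linked lysine probe, with label swaps in both directions. Analysis was by LC-MS/MS on a TIMS-TOF Pro after click to biotin-azide, neutravidin capture and DTT release. For each lysine, R is the median across forward and reverse replicates of the filtered median high-probe/low-probe MS1 peptide ratio, capped at 20.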

Sequence of UniProt Q15149 (Q15149 whole entry): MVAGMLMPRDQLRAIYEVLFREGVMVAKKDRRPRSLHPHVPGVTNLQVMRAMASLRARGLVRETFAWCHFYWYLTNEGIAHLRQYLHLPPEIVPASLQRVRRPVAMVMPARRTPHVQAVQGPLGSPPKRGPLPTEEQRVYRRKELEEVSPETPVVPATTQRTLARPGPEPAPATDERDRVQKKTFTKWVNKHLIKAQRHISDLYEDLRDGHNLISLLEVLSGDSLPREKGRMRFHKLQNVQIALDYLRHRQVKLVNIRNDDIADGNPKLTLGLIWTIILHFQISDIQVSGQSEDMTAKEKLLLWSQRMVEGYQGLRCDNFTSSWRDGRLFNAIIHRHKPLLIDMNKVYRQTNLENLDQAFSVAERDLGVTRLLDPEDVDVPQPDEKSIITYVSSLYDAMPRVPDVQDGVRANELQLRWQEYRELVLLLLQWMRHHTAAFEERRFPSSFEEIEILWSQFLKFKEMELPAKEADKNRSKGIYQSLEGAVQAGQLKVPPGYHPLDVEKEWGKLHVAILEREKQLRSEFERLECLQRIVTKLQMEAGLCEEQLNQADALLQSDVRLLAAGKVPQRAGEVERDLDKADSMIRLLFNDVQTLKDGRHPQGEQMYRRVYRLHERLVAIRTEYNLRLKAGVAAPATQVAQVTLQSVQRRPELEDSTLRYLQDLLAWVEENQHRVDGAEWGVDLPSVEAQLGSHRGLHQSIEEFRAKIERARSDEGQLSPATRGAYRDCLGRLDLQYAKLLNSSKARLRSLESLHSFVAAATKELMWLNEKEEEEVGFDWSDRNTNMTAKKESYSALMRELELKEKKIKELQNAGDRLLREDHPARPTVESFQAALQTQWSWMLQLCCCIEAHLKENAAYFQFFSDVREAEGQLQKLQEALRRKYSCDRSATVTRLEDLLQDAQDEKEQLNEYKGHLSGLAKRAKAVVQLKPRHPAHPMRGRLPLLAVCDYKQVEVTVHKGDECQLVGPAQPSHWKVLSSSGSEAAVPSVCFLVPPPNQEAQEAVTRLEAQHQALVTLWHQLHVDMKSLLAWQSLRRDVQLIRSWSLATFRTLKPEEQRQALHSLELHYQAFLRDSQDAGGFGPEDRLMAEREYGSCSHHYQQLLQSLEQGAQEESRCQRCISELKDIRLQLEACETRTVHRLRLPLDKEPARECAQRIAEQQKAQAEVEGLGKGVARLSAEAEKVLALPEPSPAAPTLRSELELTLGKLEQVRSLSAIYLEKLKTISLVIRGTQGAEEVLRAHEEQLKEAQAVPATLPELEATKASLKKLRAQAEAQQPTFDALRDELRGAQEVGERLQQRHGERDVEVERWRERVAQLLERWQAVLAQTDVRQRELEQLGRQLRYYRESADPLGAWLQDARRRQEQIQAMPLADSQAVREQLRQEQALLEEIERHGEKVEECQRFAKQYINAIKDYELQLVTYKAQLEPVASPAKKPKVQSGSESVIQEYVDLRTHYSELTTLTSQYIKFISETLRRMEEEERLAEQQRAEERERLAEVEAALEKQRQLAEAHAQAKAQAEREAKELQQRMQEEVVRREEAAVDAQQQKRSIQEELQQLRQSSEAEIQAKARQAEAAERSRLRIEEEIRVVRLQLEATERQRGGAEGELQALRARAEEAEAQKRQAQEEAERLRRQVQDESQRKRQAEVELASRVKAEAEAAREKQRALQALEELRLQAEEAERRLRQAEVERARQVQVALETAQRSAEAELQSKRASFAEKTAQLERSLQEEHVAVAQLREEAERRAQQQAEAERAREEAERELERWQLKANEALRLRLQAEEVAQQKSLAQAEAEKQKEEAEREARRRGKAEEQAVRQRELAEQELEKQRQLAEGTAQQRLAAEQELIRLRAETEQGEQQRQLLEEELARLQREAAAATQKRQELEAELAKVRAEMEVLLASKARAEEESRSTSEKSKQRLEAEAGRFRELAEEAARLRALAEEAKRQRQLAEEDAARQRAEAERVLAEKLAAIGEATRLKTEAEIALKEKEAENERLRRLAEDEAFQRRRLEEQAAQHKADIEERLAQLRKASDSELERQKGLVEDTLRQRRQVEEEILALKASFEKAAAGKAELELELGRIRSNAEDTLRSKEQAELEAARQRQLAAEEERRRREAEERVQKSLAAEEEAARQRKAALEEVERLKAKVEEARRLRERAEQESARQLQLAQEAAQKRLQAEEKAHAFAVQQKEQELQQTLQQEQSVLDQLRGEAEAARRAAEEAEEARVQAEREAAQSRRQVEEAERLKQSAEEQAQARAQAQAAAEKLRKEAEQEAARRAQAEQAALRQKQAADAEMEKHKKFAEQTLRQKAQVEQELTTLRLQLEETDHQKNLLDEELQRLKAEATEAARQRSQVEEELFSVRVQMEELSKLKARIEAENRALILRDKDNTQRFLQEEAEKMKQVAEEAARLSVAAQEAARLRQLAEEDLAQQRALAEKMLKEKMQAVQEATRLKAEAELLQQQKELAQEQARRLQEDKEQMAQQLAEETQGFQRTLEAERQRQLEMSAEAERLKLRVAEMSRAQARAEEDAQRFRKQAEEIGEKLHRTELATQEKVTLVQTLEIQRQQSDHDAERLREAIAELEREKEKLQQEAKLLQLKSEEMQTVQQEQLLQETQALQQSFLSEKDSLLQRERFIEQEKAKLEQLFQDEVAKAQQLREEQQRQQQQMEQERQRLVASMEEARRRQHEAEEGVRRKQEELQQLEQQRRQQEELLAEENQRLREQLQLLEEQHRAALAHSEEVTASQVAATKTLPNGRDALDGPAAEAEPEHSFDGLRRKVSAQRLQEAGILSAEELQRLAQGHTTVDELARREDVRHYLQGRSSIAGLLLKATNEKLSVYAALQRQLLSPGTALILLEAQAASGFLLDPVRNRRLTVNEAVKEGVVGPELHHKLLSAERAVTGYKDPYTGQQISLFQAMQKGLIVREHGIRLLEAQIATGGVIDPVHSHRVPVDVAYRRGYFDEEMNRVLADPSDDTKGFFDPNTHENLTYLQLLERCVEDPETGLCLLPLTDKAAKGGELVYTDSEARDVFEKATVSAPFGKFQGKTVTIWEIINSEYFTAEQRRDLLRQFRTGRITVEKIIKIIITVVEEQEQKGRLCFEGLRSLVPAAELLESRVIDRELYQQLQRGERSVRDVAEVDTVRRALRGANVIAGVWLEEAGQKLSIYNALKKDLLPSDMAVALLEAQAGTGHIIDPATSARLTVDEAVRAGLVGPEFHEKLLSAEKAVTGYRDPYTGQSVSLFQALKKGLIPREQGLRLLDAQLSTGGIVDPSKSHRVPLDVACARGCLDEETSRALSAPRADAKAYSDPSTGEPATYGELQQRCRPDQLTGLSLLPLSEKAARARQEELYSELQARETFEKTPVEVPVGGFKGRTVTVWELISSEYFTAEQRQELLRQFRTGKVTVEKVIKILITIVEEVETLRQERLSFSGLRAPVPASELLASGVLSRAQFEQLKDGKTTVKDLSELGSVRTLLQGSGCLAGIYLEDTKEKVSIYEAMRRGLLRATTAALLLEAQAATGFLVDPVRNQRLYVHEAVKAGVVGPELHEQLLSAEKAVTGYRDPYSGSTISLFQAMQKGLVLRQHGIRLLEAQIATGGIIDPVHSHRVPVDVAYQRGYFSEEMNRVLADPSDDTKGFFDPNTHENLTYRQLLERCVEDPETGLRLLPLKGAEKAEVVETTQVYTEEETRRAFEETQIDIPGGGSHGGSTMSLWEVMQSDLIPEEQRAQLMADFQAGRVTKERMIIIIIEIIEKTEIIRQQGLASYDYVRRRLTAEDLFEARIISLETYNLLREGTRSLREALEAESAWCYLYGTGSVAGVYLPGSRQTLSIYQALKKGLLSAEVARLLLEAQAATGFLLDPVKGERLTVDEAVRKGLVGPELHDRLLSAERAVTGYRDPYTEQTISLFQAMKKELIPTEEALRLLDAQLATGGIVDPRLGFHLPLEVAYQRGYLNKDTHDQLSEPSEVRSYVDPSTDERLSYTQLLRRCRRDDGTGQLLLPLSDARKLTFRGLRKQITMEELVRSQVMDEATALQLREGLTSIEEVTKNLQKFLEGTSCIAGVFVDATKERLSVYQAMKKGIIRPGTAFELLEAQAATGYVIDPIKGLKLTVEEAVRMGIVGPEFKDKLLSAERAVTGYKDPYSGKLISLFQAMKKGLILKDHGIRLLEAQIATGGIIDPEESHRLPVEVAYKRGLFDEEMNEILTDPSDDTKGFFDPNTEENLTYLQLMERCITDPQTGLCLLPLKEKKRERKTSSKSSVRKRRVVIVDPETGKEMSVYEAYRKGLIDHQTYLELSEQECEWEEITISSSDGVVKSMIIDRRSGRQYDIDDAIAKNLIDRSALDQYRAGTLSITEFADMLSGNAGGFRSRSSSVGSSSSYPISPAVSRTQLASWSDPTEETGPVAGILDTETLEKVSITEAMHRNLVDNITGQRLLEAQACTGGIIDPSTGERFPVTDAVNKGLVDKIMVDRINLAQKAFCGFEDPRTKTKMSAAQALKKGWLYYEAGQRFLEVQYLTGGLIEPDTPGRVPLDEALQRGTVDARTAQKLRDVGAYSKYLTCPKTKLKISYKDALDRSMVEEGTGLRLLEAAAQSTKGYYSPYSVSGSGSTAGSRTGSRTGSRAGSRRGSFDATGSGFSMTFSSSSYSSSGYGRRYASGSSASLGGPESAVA
Sequence of UniProt Q08722 (Q08722 whole entry): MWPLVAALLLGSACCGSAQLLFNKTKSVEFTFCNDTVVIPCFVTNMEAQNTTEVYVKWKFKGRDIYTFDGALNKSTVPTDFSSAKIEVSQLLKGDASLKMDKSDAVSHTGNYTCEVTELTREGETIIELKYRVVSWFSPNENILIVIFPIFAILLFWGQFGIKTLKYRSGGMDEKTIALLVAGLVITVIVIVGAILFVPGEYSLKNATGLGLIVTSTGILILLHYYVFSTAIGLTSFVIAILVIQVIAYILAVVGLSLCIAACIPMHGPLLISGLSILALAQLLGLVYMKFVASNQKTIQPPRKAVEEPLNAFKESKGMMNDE
Sequence of UniProt Q8N138 (Q8N138 whole entry): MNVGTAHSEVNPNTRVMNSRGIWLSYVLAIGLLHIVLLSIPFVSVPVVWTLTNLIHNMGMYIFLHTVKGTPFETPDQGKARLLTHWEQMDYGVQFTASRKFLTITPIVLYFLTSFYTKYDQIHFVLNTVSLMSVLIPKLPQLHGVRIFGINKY

Row | Target | lysine labeling ratio R10:1
1 | CCT7 (lysine site: K250) (UniProt Q99832) | 1.57 (active)
2 | SERPINC1 (lysine site: K260) (UniProt P01008) | 5.6
3 | CD47 (lysine site: K130) (UniProt Q08722) | 3.14
4 | RPSA (lysine site: K52) (UniProt P08865) | 1.63 (active)
5 | FLNA (lysine site: K338) (UniProt P21333) | 3.9
6 | PDIA4 (lysine site: K145) (UniProt P13667) | 0.551 (active)
7 | UniProt Q15149 (lysine site: K567) | 14.2
8 | FN1 (lysine site: K269) (UniProt P02751) | 9.87
9 | UniProt Q15149 (lysine site: K2411) | 4.67
10 | SERPINH1 (lysine site: K190) (UniProt P50454) | 2.12
11 | GNAI2 (lysine site: K313) (UniProt P04899) | 1.06 (active)
12 | PLOD2 (lysine site: K412) (UniProt O00469) | 7.56
13 | UniProt P15941 (lysine site: K1125) | 3
14 | UniProt P60866 (lysine site: K8) | 2.33
15 | UniProt P18859 (lysine site: K46) | 4.7
16 | UniProt Q9UHN6 (lysine site: K846) | 1.51 (active)
17 | FLNA (lysine site: K1593) (UniProt P21333) | 2.69
18 | SERBP1 (lysine site: K76) (UniProt Q8NC51) | 1.17 (active)
19 | UniProt Q16363 (lysine site: K717) | 0.58 (active)
20 | UniProt Q15149 (lysine site: K2078) | 2.58

Row | Target | lysine labeling ratio R10:1
21 | GPI (lysine site: K454) (UniProt P06744) | 2.77
22 | SEMA3C (lysine site: K570) (UniProt Q99985) | 8.1
23 | GANAB (lysine site: K491) (UniProt Q14697) | 1.12 (active)
24 | XRCC5 (lysine site: K36) (UniProt P13010) | 2.42
25 | PGK1 (lysine site: K146) (UniProt P00558) | 1.57 (active)
26 | VIM (lysine site: K120) (UniProt P08670) | 10
27 | EEF1G (lysine site: K434) (UniProt P26641) | 3.73
28 | DDR1 (lysine site: K112) (UniProt Q08345) | 2.03
29 | M6PR (lysine site: K44) (UniProt P20645) | 2.9
30 | ORMDL3 (lysine site: K79) (UniProt Q8N138) | 5.16
31 | CLU (lysine site: K222) (UniProt P10909) | 0.58 (active)
32 | IQGAP1 (lysine site: K274) (UniProt P46940) | 3.87
33 | MYH9 (lysine site: K760) (UniProt P35579) | 3.31
34 | IARS (lysine site: K382) (UniProt P41252) | 3.02
35 | FAT4 (lysine site: K1251) (UniProt Q6V0I7) | 1.62 (active)
36 | UniProt P26639 (lysine site: K549) | 0.996 (active)
37 | ITGB1 (lysine site: K91) (UniProt P05556) | 1.53 (active)
38 | UniProt P62263 (lysine site: K125) | 5.61
39 | EPCAM (lysine site: K129) (UniProt P16422) | 6.18
40 | GSN (lysine site: K193) (UniProt P06396) | 2.07
